The source of these data is PubChem BioAssay (NCATS).

Unmarked numbers belong to inactive results. Records with an inconclusive call do not appear. The source made the active and inactive calls. Unless noted, the call rests on the fitted dose curve; in most records, active means well fitted curve in either direction with a large enough effect (not every such curve was filed as active); inconclusive means small, poorly fitted or top-dose-only effect, or another doubt; inactive means flat fitted curve, though single readings scatter. Some results are limits rather than exact numbers.

Assay [1] addresses Lysosomal acid glucosylceramidase (Homo sapiens) (UniProt P04062). The experiment in a line: Glucocerebrosidase-p2 (AID 348; in the data active means potency below about 10 µM; further: potency means the concentration at half of the fitted maximal effect). Conditions: purified GBA, blue fluorogenic substrate, 40 min. Summed up: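 Normal human glucocerebrosidase (0.2 nM) with blue fluorogenic substrate (80 uM final) in citrate/phosphate pH 5.9 with 10mM sodium taurocholate, 0.01% tween-20; 40 min RT, NaOH/glycine stop; fluorescence Ex 365/Em 440; AC50 from a titration from 0.6 nM upwards.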

Assay [2] in a line: AP1 Signaling Pathway (AID 357). Further: on the % scale 0 is the no-effect control and ±100 the full control effect. Conditions: ME-180 AP-1-bla reporter, EGF-induced, beta-lactamase ratio, 5 h; at 7.69 µM (top of the series) unless noted. Summed up: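 Read-out was the 460nm/530nm emission ratio (excitation 405nm) after CCF4 loading for 2.5 hours at room temperature. Cells carried an AP-1-driven beta-lactamase reporter, were stimulated with EC50 EGF plus compound for 5 hours, and AC50 values came from titrations.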

Assay [3] in a line: NFAT Signaling Pathway (AID 444).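 Further: carbachol stimulus at about its EC50 of 1 µM final; on the % scale 0 is the no-effect control and ±100 the full control effect.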 The conditions noted are these: Jurkat NFAT-bla M1, carbachol, beta-lactamase ratio, 5 h; at 7.69 µM (top of the series) unless noted. Summed up:
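Read-out: CCF4 FRET ratio (460 nm/530 nm) after 1 h RT dye loading, used for %activity and AC50 from titration series. Cells: Jurkat NFAT-β-lactamase/M1 line, treated with compound plus 1 uM carbachol for 5 h, 37 °C.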

Assay [4] is described as follows: Stat Signaling Pathway (AID 446).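 Further: ME-180 cervical cancer cells given 40 pM IL-6 alongside compound; SIE-controlled beta-lactamase reporter measured as 460/530 nm FRET emission ratio; on the % scale 0 is the no-effect control and ±100 the full control effect.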 The conditions noted are these: ME-180 SIE beta-lactamase reporter, IL-6 stimulated, 5 h; at 7.69 µM (top of the series) unless noted. Summed up: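 Compound effects on IL-6-induced STAT reporter activity were measured in ME-180 cells. After overnight culture, cells were co-treated with 40 pM IL-6 for 5 hrs before beta-lactamase substrate loading at room temperature.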

The target of assay [5] is Glucocorticoid receptor (Homo sapiens) (UniProt P04150). Put plainly: GR-GFP Redistribution (AID 450;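 active means compounds whose dose series gives a full or clear partial fitted curve of increased nuclear translocation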; further: potency means the concentration at half of the fitted maximal effect). The conditions noted are these: U2OS GR-GFP nuclear translocation, laser cytometry, 2 h.
Assay [6] has the same target. The experiment in a line: GR-EFC Redistribution (AID 451; calls by dose curve; further: potency means the concentration at half of the fitted maximal effect). Conditions: CHO-K1 GR-EFC translocation, beta-gal luminescence, 2 h. Summed up:
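Translocation of GR-ED fusion to nuclear EA restores b-gal, read by luminescence after 1 h room-temperature detection. Engineered CHO-K1 biosensor cells, 1,000/well, exposed 2 h at 37 C to titrations up to 46 uM final.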

In assay [7] the target is Mitogen-activated protein kinase 10 (Mus musculus) (UniProt Q61831). Put plainly: JNK3 AlphaScreen Assay (AID 530).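 Further: kinase came from lysate of stimulated human HepG2 cells; signal reports phosphorylation of biotinylated GST-cJun 1-79 at Ser73 with 10 µM ATP; on the % scale 0 is the no-effect control and ±100 the full control effect.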 Conditions: JNK3 lysate, c-Jun phosphorylation; series mostly up to 57.1 µM. Summed up:
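Kinase buffer: 20 mM Tris-HCl pH 7.6, 10 mM MgCl2, 1 mM DTT, 0.1 mM Na3VO4, 0.01% Tween-20; ATP 10 uM. Substrate biotin-GST-cJun(1-79), enzyme from activated HepG2 lysates. Detection by Ser73 phospho-antibody AlphaScreen.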

In assay [8] the target is 3',5'-cyclic-AMP phosphodiesterase 4B (Homo sapiens) (UniProt Q07343). Put plainly: qHTS Assay for Inhibitors of PDE-IV (AID 607; active means well fitted activation curve with a large enough effect in the main read-out, with a control signal flat, not every such curve was filed as active; further: % of control where 0% means no effect). The conditions noted are these: HEK293 ACTOne CNG channel cells, membrane potential fluorescence; series mostly up to 22.9 µM. Summed up:
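ACTOne HEK293 cells carry a modified cAMP-gated CNG channel and express endogenous PDE4; plated 1000 cells/well, compounds up to 22.9 uM final. Membrane-potential dye fluorescence (ex 535/em 590) was read; parental cells received 10 uM forskolin + 100 uM RO 20-1724.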

The target of assay [9] is Cytochrome P450 1A2 (Homo sapiens) (UniProt P05177). The experiment in a line: p450-cyp1a2 (AID 410; calls by dose curve; further: potency means the concentration at half of the fitted maximal effect;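 on activity change, negative = inhibition: -100% = full effect of reference inhibitor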). The conditions noted are these: recombinant CYP1A2, luciferin-ME demethylation, luminescence; series mostly up to 11.4 µM. Summed up: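 20nM CYP1A2, 100uM Luciferin-ME (=Km), 100mM KPO4; cpd 10 min RT; +NADPH regen, 60 min RT; stop/detect 20 min; luminescence. Normalized to furafylline 57 uM = full inhibition.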

The target of assay [10] is Cytochrome P450 2C9 (Homo sapiens) (UniProt P11712). Put plainly: qHTS Assay for Inhibitors and Substrates of Cytochrome P450 2C9 (AID 883; active means well fitted inhibition curve with a large enough effect; further: nearly all actives have a fitted effect of over 60% in size; further: potency means the concentration at half of the fitted maximal effect). The conditions noted are these: recombinant CYP2C9, luciferin-H luminescence, 60 min; series mostly up to 57.1 µM. Summed up:
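Turnover of Luciferin-H (100uM, KM) by 10nM human CYP2C9 was measured over 60 min at 37C with NADPH regeneration; inhibitors and some substrates reduce luminescence. Data normalized to sulphaphenazole 57uM.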

Assay [11] concerns the target Cytochrome P450 2D6 (Homo sapiens) (UniProt P10635). The experiment in a line: qHTS Assay for Inhibitors and Substrates of Cytochrome P450 2D6 (AID 891; active means well fitted inhibition curve with a large enough effect;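 further: luciferin methyl ether substrate demethylated by CYP2D6 with NADPH regeneration; on the % scale 0 is the no-effect control and ±100 the full control effect; nearly all actives have a fitted effect of over 60% in size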). Conditions: recombinant CYP2D6, luciferin-ME EGE luminescence; series mostly up to 11.4 µM. An outline of the steps: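 Luminescent read-out of luciferin formed by 5 nM human CYP2D6 demethylating 30 uM Luciferin-ME EGE (Km level) over 60 min at room temperature after NADPH regeneration addition. Data normalized to full inhibition by 1.43 uM quinidine.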

The target of assay [12] is Cytochrome P450 2C19 (Homo sapiens) (UniProt P33261). Put plainly: qHTS Assay for Inhibitors and Substrates of Cytochrome P450 2C19 (AID 899; active means well fitted inhibition curve with a large enough effect; further: on the % scale 0 is the no-effect control and ±100 the full control effect; nearly all actives have a fitted effect of over 60% in size). Conditions: recombinant CYP2C19, luciferin-H EGE luminescence; series mostly up to 11.4 µM. An outline of the steps:
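Reactions contain 5nM enzyme, 10uM Luciferin-H EGE (KM) and 50mM KPO4; compound preincubates 10 min at 37C, NADPH regeneration starts turnover for 60 min. Luminescence after detection reagent gives activity.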

The nature of assay [13]: qHTS Assay for Identification of Small Molecule Agonists for Hypoxia Response Element Signaling Pathway (AID 914; active means well fitted activation curve with a large enough effect in the signal ratio, with a control signal flat, not every such curve was filed as active; the % refers to the signal ratio; further: % of control where 0% means no effect). The conditions noted are these: ME-180 (cervical carcinoma) HRE-bla reporter, beta-lactamase ratio, CoCl2, 17 h; hits give high values. An outline of the steps: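 qHTS titration; ME-180 HRE-bla cells; EC50 CoCl2 co-treatment, 17 h at 37 degrees Celsius; CCF4 dye, ex 405nm, em 460nm and 530nm; %Activity from ratio; AC50.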

Lysosomal acid glucosylceramidase (Homo sapiens), sequence (P04062 whole entry, looked up): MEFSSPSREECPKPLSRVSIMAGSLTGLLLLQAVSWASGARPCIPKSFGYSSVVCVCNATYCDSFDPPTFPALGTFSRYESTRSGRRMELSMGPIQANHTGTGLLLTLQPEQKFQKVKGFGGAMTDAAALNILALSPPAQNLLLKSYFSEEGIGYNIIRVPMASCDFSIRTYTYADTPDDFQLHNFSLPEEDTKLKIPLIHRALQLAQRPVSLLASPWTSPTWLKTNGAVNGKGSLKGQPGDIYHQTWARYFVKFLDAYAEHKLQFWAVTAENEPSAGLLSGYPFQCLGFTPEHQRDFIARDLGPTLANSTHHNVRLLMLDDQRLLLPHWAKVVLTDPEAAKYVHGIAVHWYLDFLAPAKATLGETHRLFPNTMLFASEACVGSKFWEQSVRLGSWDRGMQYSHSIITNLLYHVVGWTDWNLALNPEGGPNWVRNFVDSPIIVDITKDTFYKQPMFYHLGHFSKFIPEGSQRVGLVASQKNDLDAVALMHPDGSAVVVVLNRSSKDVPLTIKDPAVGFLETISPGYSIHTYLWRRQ
3',5'-cyclic-AMP phosphodiesterase 4B (Homo sapiens), sequence (Q07343 whole entry, looked up): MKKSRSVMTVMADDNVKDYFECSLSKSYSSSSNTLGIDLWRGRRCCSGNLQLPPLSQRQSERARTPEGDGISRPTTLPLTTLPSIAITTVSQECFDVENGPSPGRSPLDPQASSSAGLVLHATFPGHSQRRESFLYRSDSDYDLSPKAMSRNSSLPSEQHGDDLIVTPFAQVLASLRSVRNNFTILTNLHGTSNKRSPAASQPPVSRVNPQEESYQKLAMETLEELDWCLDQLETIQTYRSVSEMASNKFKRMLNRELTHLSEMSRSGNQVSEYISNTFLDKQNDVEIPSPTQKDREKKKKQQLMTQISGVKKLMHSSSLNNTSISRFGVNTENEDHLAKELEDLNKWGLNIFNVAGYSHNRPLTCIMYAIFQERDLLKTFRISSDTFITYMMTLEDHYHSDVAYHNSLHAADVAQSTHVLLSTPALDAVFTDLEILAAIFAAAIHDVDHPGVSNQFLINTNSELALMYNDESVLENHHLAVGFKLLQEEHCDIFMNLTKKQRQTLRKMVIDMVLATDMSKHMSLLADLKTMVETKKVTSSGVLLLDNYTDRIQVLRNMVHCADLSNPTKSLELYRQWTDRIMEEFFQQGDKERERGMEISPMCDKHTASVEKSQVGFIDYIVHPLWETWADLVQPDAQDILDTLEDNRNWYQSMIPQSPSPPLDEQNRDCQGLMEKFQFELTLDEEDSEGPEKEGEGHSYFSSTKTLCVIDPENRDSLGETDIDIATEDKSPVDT
Glucocorticoid receptor (Homo sapiens), sequence (P04150 whole entry, looked up): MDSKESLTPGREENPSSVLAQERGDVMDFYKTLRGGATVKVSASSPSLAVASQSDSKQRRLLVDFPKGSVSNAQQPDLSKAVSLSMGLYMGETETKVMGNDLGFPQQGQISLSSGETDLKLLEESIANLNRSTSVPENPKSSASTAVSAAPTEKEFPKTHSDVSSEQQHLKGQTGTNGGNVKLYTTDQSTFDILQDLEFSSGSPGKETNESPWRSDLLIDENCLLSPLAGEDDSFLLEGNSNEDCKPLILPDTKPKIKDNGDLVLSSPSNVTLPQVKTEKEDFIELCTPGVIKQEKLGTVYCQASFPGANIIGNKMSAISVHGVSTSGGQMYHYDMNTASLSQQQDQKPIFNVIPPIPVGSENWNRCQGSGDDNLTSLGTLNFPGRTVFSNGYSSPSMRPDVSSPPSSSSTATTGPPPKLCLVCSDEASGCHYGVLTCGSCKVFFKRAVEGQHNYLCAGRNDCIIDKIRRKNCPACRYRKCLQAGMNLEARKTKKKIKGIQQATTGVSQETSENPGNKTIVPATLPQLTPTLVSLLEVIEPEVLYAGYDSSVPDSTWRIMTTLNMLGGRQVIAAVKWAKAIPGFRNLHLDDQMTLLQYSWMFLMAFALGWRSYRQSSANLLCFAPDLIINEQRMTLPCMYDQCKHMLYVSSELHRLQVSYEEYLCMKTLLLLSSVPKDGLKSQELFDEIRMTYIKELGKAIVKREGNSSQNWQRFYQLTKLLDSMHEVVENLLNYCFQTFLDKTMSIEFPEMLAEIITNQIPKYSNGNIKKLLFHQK
Cytochrome P450 2D6 (Homo sapiens), sequence (P10635 whole entry, looked up): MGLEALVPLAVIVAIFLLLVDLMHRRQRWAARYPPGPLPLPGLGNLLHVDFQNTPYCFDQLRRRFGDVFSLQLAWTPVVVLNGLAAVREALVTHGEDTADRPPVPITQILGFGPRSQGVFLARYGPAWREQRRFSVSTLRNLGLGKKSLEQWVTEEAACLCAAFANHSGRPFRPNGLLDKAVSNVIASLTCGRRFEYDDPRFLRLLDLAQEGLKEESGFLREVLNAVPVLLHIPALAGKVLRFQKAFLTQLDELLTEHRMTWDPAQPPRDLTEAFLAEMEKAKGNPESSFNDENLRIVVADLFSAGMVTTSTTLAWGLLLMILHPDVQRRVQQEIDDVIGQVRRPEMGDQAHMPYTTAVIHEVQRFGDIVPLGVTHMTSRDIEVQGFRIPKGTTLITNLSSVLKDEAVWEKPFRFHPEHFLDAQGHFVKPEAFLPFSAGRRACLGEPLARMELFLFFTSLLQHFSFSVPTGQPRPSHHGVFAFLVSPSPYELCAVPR
Cytochrome P450 1A2 (Homo sapiens), sequence (P05177 whole entry, looked up): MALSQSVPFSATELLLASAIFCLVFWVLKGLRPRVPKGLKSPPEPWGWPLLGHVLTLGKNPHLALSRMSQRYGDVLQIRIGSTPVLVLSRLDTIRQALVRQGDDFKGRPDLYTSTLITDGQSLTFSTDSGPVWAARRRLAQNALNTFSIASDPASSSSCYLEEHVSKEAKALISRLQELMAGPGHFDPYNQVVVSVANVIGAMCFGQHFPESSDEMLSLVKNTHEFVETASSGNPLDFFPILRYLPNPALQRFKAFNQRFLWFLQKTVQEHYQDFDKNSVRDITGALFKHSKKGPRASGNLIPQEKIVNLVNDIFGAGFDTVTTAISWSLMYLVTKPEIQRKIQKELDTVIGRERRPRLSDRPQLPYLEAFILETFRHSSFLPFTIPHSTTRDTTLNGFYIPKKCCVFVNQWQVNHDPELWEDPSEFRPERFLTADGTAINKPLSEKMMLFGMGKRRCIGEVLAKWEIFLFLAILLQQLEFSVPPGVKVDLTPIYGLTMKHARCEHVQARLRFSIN
Cytochrome P450 2C9 (Homo sapiens), sequence (P11712 whole entry, looked up): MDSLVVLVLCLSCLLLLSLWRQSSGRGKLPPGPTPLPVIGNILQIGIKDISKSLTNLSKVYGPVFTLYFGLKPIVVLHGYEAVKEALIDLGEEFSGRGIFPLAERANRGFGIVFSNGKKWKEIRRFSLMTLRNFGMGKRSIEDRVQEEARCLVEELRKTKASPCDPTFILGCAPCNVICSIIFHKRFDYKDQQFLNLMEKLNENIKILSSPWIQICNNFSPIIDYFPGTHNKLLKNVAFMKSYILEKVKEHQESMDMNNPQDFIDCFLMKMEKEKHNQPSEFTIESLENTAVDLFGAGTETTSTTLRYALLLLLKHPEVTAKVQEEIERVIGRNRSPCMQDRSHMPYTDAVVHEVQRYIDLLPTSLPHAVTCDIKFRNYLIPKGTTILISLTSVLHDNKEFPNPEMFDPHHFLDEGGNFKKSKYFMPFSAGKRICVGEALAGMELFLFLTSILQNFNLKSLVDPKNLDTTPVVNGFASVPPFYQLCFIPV
Cytochrome P450 2C19 (Homo sapiens), sequence (P33261 whole entry, looked up): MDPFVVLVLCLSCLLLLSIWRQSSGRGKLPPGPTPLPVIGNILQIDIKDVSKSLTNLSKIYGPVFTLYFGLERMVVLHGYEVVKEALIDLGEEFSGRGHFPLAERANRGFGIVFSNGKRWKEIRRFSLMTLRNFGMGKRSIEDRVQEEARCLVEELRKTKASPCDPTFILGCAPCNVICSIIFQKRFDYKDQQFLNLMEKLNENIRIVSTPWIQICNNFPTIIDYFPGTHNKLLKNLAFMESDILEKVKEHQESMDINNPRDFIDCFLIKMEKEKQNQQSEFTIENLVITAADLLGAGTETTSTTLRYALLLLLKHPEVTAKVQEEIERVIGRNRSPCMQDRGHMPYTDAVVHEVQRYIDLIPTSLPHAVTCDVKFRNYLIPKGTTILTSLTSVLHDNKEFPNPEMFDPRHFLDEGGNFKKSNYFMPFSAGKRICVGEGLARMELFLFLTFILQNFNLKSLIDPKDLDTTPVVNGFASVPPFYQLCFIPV

Turning to `O.O.[NH-]C1(C(=O)O)CCCC1.[NH-]C1(C(=O)O)CCCC1.[Ni+2]`, the values for the Potency in assay [1], in assay [5] and in assay [6] were above 11.4 µM, above 46 µM and above 9.22 µM, respectively. In addition, the activity change, negative = inhibition in assay [2] is 8.54%; in assay [3] it was -0.81%; in assay [7], -2.59% [at 11.4 µM]. Also, in assay [4], the activity, negative = inhibition was -5.65%. Also, in assay [8], the outcome was inactive.
As to `CN[C@H]1[C@H](C)O[C@@H](O[C@@H]2C/C=C(/C)C/C(C)=C\C=C/CC[C@@H](C)CNC(=O)/C=C\C=C/[C@H]2C)C[C@@H]1O`, the values for the Potency in [1] and in assay [5] were above 11.4 µM and above 46 µM, respectively. Further, the activity change, negative = inhibition in assay [2] was -6.3%; in [7], 1.47% [at 11.4 µM]; in [10], -5.72% [at 11.4 µM]. Also, the Potency result in assay [9], in [11] and in assay [12] was “inactive” throughout. In addition, in assay [4], the activity, negative = inhibition is -1.24%. Besides, in assay [8], the outcome was inactive.
With `CC1=NN(c2ccccc2)C(=O)[C@@H]1N=Nc1ccc([As](=O)(O)O)c(O)c1`, the Potency in assay [1] is above 11.4 µM; in assay [5] it was above 46 µM; in assay [6], above 9.22 µM; in assay [10], 3.16 µM (active). The figures for the activity change, negative = inhibition in assay [2], in [3] and in assay [7] were 6.32%, 12.3% and -2.32% [at 11.4 µM], respectively. For the same compound, the activity, negative = inhibition in [4] is -13.3%. Besides, in assay [8], the outcome was inactive. Moreover, the Potency result in assay [11] is “inactive”.
For the compound `C[C@@]12Cc3cnc(-c4ccccc4)nc3C[C@@H]1CC[C@@H]1[C@H]3CC[C@@](C)(O)[C@]3(C)CC[C@@H]12`, the Potency is above 11.4 µM in assay [1], above 46 µM in assay [5] and above 9.22 µM in assay [6]. Besides, the values for the activity change, negative = inhibition in assay [2], in [3] and in [7] were 5.09%, -13.1% and 3.79% [at 11.4 µM], respectively. Also, in [4], the activity, negative = inhibition is 1.77%. Further, the compound was called inactive in assay [8].
For `CC(C)CNCCc1ccccn1`, the Potency was above 11.4 µM in assay [1], above 46 µM in assay [5] and above 9.22 µM in assay [6]. Moreover, the activity change, negative = inhibition in [2] is 11.4%; in assay [3], 10.3%; in [7] it was 2.37% [at 11.4 µM]. Moreover, in assay [4], the activity, negative = inhibition was 0.662%. Further, the compound was classed as inactive in assay [8]. The Potency entry in [12] is “inactive”. Moreover, the activation in assay [13] is 5.07%.
Turning to `c1nc(N2CC2)c2cnn([C@@H]3CCCCO3)c2n1`, the Potency was above 11.4 µM in assay [1], above 46 µM in [5] and above 9.22 µM in assay [6]. Also, the figures for the activity change, negative = inhibition in assay [2], in [3] and in assay [7] were 5.4%, 7.32% and 0.68% [at 11.4 µM], respectively. In addition, the activity, negative = inhibition in assay [4] was -5.16%. Besides, the outcome in assay [8] was inactive.
`CN1CCN(c2ccc([N+](=O)[O-])c3[nH]o[n+](=O)c23)CC1`: the results for the Potency in [1], in assay [9] and in assay [6] were above 11.4 µM, 0.398 µM (active) and above 9.22 µM, respectively. Also, the activity change, negative = inhibition in assay [2] was -7.81%; in [7] it was -3.28% [at 11.4 µM]. The activity, negative = inhibition in [4] was 11.3%. The call in [8] was inactive.
Regarding `O=C(O)C[C@H]1OCC=C2CN3CC[C@]45c6ccccc6N[C@@H]4[C@H]1[C@H]2C[C@H]35`, the Potency is above 11.4 µM in [1], above 46 µM in assay [5] and above 9.22 µM in assay [6]. Further, the activity change, negative = inhibition in [2] is 0.952%; in assay [3], -1.05%; in [7], 8.39% [at 11.4 µM]. Further, the activity, negative = inhibition in assay [4] was -4.29%. Moreover, the call in assay [8] was inactive.
Regarding `CCCOC(=O)[C@@H]1[C@@H](C(=O)O)[C@H]2CC[C@@H]1O2`, the Potency was above 11.4 µM in assay [1], above 46 µM in assay [5] and above 9.22 µM in assay [6]. Besides, the activity change, negative = inhibition was 5.41% in [2], -0.63% in assay [3] and 6.67% [at 11.4 µM] in assay [7]. Also, the activity, negative = inhibition in assay [4] was 8.61%. Further, in assay [8], the result was inactive.
For `C[C@@]12CC[C@H]3[C@@H](CC[C@H]4C[C@@H](O)CC[C@]43C)[C@H]1CC[C@@H]2C(=O)C[C@H](O)C(F)(F)F`, the results for the Potency in [1] and in assay [5] were above 11.4 µM and above 46 µM, respectively. The activity change, negative = inhibition in assay [2] is 5.97%; in assay [3] it was 5.84%; in assay [7] it was -0.552% [at 11.4 µM]. Further, the activity, negative = inhibition in [4] is -6.11%. The compound was called inactive in assay [8].
As to `CCSCC[C@H](N)C(=O)O`, the figures for the Potency in assay [1] and in assay [5] were above 11.4 µM and above 46 µM, respectively. Also, the figures for the activity change, negative = inhibition in [2], in [3] and in assay [7] were 4.84%, 3.15% and 3.04% [at 11.4 µM], respectively. In addition, the activity, negative = inhibition in assay [4] is -0.0113%. The result in assay [8] was inactive.
Take `O=S(=O)(NCCO)c1cc[c]([Sb](=[O])([OH])[OH])cc1`: the results for the Potency in [1] and in [6] were above 11.4 µM and above 9.22 µM, respectively. Further, the activity change, negative = inhibition in assay [2] is -1.39%; in [3] it was 16.2%; in [7], 1.82% [at 11.4 µM]. In assay [4], the activity, negative = inhibition is 6.67%. For the same compound, the call in assay [8] was inactive.
